Here are results for 95 compounds from PubChem BioAssay AID504329 (Southern Research Specialized Biocontainment Screening …, 2011).

Screen size: about 340,000 compounds; about 1,000 (0.29%) were called active. Only a sample is shown. Entries with a potency or affinity are not part of this list. Unmarked numbers belong to inactive results. No stated cut-off is given here; in the data, inconclusive means inhibition above about 27% without an active follow-up result; inactive means below that.

As usually defined, the inhibition is the drop in the measured response relative to a control, in per cent.

A short description of the assay: NS1A inhibition, H1N1 influenza, cell based functional assay (AID 504329). The note with it: percent inhibition, at 12.5 µM, hits give high values.
Consider `Oc1ccc(Cl)c2cccnc12`, for which the inhibition is -4.63%.

In the case of `CCCOCc1ccc(O)c2ncccc12`, the inhibition was -7.06%. On to `COCc1ccc(O)c2ncccc12`, for which the inhibition was 2.78%. Next, `Oc1ccc(F)c2cccnc12`: 3.59%; `Cc1ccsc1C1CC(=O)NC2=C1C(=O)CC(C)(C)C2` (stereo not given): -0.46%. Take `Cc1ccc(CNC(=O)C2CCC(=O)N(CCc3cccc(F)c3)C2)s1` (stereo not given): the inhibition was 11.3%. The same measure for `O=C(Nc1c2c(nn1-c1cccc(Cl)c1)CS(=O)(=O)C2)c1ccc2c(c1)OCO2`: 0.57%; for `Cc1nn(-c2ccccc2)c(C)c1/C=N/NC(=O)c1cc(-c2ccccc2)n[nH]1`: -0.6%. For the compound `Cc1ccc(-c2cc(C(=O)N/N=C/c3c(C)nn(-c4ccccc4)c3C)[nH]n2)cc1`, the inhibition was 11.2%. The same measure for `Cc1nn(-c2ccccc2)c(C)c1/C=N/NC(=O)c1cc(O)cc(O)c1`: -10.7%; for `Cc1nn(-c2ccccc2)c(N2CCCC2)c1/C=N/NC(=O)c1cc2ccccc2cc1O`: 2.95%; for `Cc1nn(-c2ccccc2)c(C)c1/C=N/NC(=O)c1ccccc1O`: 6.87%. On to `Cc1nn(-c2ccc(F)cc2)c(Cl)c1/C=N/NC(=O)c1ccc(O)cc1`, for which the inhibition is 9.96%. The same measure for `COc1ccc(-c2nc(CS(=O)CC(=O)N3CCN(C)CC3)c(C)o2)cc1OC` (stereo not given): -3.22%; for `COc1ccc(CCCc2nnc(SCC(=O)Nc3cc(C)c(C)cc3Br)o2)cc1`: -5.67%; for `O=C(CS(=O)(=O)Cc1ccccc1)N1CCN(C(=O)c2ccco2)CC1`: -6.89%. As to `Cc1ccc(S(=O)(=O)N/N=C(\c2ccccc2)c2cccnc2)cc1`, the inhibition is -2.16%. As to `COc1ccccc1-n1cc2c([N+](=O)[O-])cc([N+](=O)[O-])cc2n1`, the inhibition was 41.1%. Turning to `CNc1c([N+](=O)[O-])cnn1-c1ccccc1Cl`, the inhibition is -8.09%. As to `COc1ccc(C(=O)Nc2nc(-c3ccc([N+](=O)[O-])cc3)c(-c3ccc(OC)cc3)s2)cc1`, the inhibition is -6.06%.

As to `Nc1nn(-c2ccccc2)nc1C(=O)OCc1ccccc1F`, the inhibition is 1.7%. Take `CC(=O)c1sc(NC(=O)c2ccc(Cl)cc2)nc1C`: the inhibition was 0.95%. On to `CC1CN(c2ccc([N+](=O)[O-])cc2C(=O)N2CCOCC2)CC(C)N1` (stereo not given), for which the inhibition is -4.9%. Next, `CC(=O)Nc1cccc(NC(=O)CSc2nnc3ccc(-c4cccnc4)nn23)c1`: 2.74%; `CC1(C)Nc2ccc(O)cc2-c2c1ssc2=S`: 19%. Turning to `CCOc1ccc2c(c1)-c1c(ssc1=S)C(C)(C)N2`, the inhibition was 21.5%.

With `CC1CCCN(C(=O)CNC(=O)c2cccs2)C1` (stereo not given), the inhibition is -11.6%. As to `O=Cc1ccc(Cl)c(Cl)c1`, the inhibition was -13.3%.

With `COc1ccc(C)cc1NCC(=O)Nc1ccc(C(C)(C)C)cc1`, the inhibition was -0.26%.

As for `O=C(CSc1nccc2ccccc12)N1CCN(c2ccccn2)CC1`, the inhibition is 9.51%.

As for `O=C(COc1cccc2ccccc12)N1CCN(c2ccccn2)CC1`, the inhibition is 0.39%.

Regarding `Cc1cccc(OCC(=O)NCC(=O)N/N=C/c2cc(Br)ccc2OCc2ccccc2)c1`, the inhibition was 9.61%. For the compound `COc1cc(OC)c2ccc(=O)oc2c1C(CCN1CCCCC1)c1ccc(N(C)C)cc1` (stereo not given), the inhibition is 9.04%. As for `COc1cc(OC)c2ccc(=O)oc2c1C(CCN1CCCC1)c1ccc(N(C)C)cc1` (stereo not given), the inhibition was 21.8%.

With `COc1ccc(C(CCN2CCN(c3ccccc3)CC2)c2c(O)cc(OC)cc2OC)cc1` (stereo not given), the inhibition is 15.3%. For `COc1cc(O)c(C(CCN2CCCC2)c2ccc(N(C)C)cc2)c(OC)c1` (stereo not given), the inhibition is 26.1%. The same measure for `NC(=O)CCN1CCN(C(=O)c2ccc3nc(Cc4cccc(Cl)c4)oc3c2)CC1`: -5.64%. `CCOC(=O)c1c(NC(=O)COC(=O)Cc2n[nH]c(=O)c3ccccc23)sc(C(=O)N(C)C)c1C`: the inhibition was -4.28%.

In the case of `O=[N+]([O-])c1ccc(N/N=C/c2c[nH]c3ccccc23)cc1`, the inhibition was 7.03%.

`COc1ccccc1/C=N\Nc1ccccc1[N+](=O)[O-]`: the inhibition is 9.18%.

Consider `CCCOc1ccc(/C=N/Nc2ccc(C(=O)O)cc2)c(OCCC)c1`, for which the inhibition was 10.8%. Consider `O=[N+]([O-])c1ccccc1N/N=C\c1ccccc1Cl`, for which the inhibition was 1.01%. Consider `CCOc1ccccc1/C=N/Nc1ccccc1[N+](=O)[O-]`, for which the inhibition is 28.9%. `CCCOc1ccc(/C=N/Nc2ccccc2[N+](=O)[O-])c(O)c1`: the inhibition is 3.15%.

`Cc1cccc(NC(=O)Cn2nc(-c3ccco3)ccc2=O)c1C`: the inhibition is 0.81%.

With `COC(C[C@H](O)C[C@@H](O)[C@H](C)OCc1ccccc1)OC`, the inhibition was -2.93%.

Regarding `CCCCOCCCNC(=S)Nc1ccc(S(=O)(=O)N2CCOCC2)cc1`, the inhibition is 0.29%. Take `CCCCC1=C(C(=O)OCC)C(C(=O)OCC)Oc2ccccc21` (stereo not given): the inhibition was -8.03%. The same measure for `COc1ccc(CN(CC(=O)NCc2ccccc2)C(=O)CCC(=O)Nc2ccccn2)cc1`: -6.86%; for `C/C=C(\C)CN1CCC(n2nccc2NC(=O)CCCc2ccccc2)CC1`: -5.21%.

`CCCN(CC(=O)Nc1ccccc1C)C(=O)c1ccc(=O)n(Cc2ccccc2)n1`: the inhibition is 5.93%.

Consider `CN(C)N1C(N)=C(C#N)C(c2cccnc2)C2=C1CCCC2=O` (stereo not given), for which the inhibition is 0.98%. On to `COc1ccc(Cl)cc1NS(=O)(=O)c1cn(C)nc1C`, for which the inhibition is -6.95%. As for `Cc1c(C)n(Cc2ccccc2)c2ccc(C(=O)OCCN(C)C)cc12`, the inhibition was 18.7%. Turning to `Cc1c(C)n(CCN(C)C)c2ccc(C(=O)OCCN(C)C)cc12`, the inhibition is -4.19%.

`CCn1ccnc1CN(C)Cc1cn(-c2cc(C)ccc2C)nc1-c1ccccc1`: the inhibition was 7.7%. For the compound `Cc1ccc(C)c(-n2cc(CNCCCn3cccn3)c(-c3ccccc3)n2)c1`, the inhibition is -27.8%. The same measure for `CCOC(=O)C1(C(=O)OCC)NC(=O)CC1C` (stereo not given): 1.41%; for `NNC(=O)c1cc(-c2cccs2)nc2ccccc12`: 25.3%; for `C/C(=N\NC(=O)c1cc(C)nc2ccccc12)c1ccncc1`: 7.15%. Regarding `O=C(N/N=C/c1ccc2ncccc2c1)c1cc(-c2cccs2)nc2ccccc12`, the inhibition is -4.78%.

As for `C/C(=N\NC(=O)c1cc(C)nc2ccccc12)c1ccco1`, the inhibition is -1.27%. As to `COc1ccc(CC(=O)Nc2nc(-c3ccncc3)cs2)cc1`, the inhibition was 3.49%.

In the case of `Cc1nn(-c2ccccc2)c(N2CCCC2)c1/C=N/NC(=O)c1ccccc1O`, the inhibition was -10.1%. Turning to `O=C(Oc1ccc(/C=N/NC(=O)c2ccccc2O)cc1)c1ccccc1`, the inhibition is 1.64%. Consider `CCOC(=O)C1CCCN(C(=O)C2CCN(Cc3nc(-c4ccc(Cl)cc4)oc3C)CC2)C1` (stereo not given), for which the inhibition was -0.69%.

For `COC(=O)c1ccc(COc2ncnc3ccccc23)o1`, the inhibition is 2.36%. Take `CC1=C/C(=C(/c2ccc(O)c(C)c2)c2ccccc2S(=O)(=O)O)C=CC1=O`: the inhibition was 12.6%. With `CC1=C/C(=C(\c2ccc(O)c(C)c2)c2ccccc2S(=O)(=O)O)C=CC1=O`, the inhibition was -2.96%.

With `O=[N+]([O-])c1ccc([N+](=O)[O-])c(Nc2ccc(N3CCOCC3)cc2)c1`, the inhibition is -0.167%. For the compound `O=[N+]([O-])c1ccc(N2CCOCC2)c([N+](=O)[O-])c1`, the inhibition is 4.03%. The same measure for `NC(=O)c1ccccc1N/C=C/C(=O)c1ccccc1`: 1.83%; for `COc1ccc(Cn2c(=O)[nH]c3cc(C(=O)N4CCN(c5ccc(OC)cc5)CC4)ccc3c2=O)cc1`: -8.57%.

In the case of `Cc1ccc(NC(=O)COC(=O)Cn2ccc(C(F)(F)F)n2)cc1Cl`, the inhibition was 0.4%.

With `CCN=c1scc(-c2ccco2)n1/N=C/c1ccc(OC)c(O)c1`, the inhibition was 28.8%.

Turning to `CN=c1scc(-c2ccco2)n1/N=C/c1ccc(O)c(O)c1`, the inhibition is 19.1%.

Take `CN(CC(=O)Nc1ccccc1Cl)C(=O)C1CCN(C(=O)c2ccc(F)cc2)CC1`: the inhibition is -9.67%. In the case of `Cc1cc(C(=O)Nc2cccc(S(=O)(=O)N3CCOCC3)c2)c2ccccc2n1`, the inhibition was -7.61%. Turning to `O=C(C[n+]1ccccc1)N/N=C/c1cc(Br)ccc1F`, the inhibition was 2.1%. For the compound `O=C(Cc1ccccc1)N/N=C/c1cc(Br)cc(Br)c1O`, the inhibition was -3.61%. Regarding `COc1ccc(Br)cc1/C=N/NC(=O)C[n+]1ccccc1`, the inhibition is -3.17%.

As to `O=C(C[n+]1ccccc1)N/N=C/c1ccc(Br)cc1`, the inhibition was 3.75%. The same measure for `O=S(=O)(NN1CCOCC1)c1ccc(Br)cc1`: -5.55%. As to `COc1ccc(/C=N/NC(=O)C2c3ccccc3-c3ccccc32)cc1`, the inhibition was 1.63%. `CCOC(=O)C1CCN(/C=C2\C(=O)NC(=S)N(CC)C2=O)CC1`: the inhibition was 1.72%. As to `O=C(NNC(=O)C1CC=CCC1)c1ccccc1Cl` (stereo not given), the inhibition was -13.4%.

On to `O=C(NNC(=O)c1ccccc1Cl)c1ccccc1Cl`, for which the inhibition is -1.97%.

Take `O=C1/C(=C/c2cccs2)NC(=S)N1C1CC1`: the inhibition was 25.9%.

For `Cc1ccc(/C=C2\C(=O)NC(=S)N(c3ccccc3F)C2=O)s1`, the inhibition is -6.98%. Next, `Cc1ccccc1SCC(=O)NNC(=O)c1ccccc1O`: -9.27%. As to `CCNC(=S)NNC(=O)c1ccncc1`, the inhibition is -6.57%. With `COc1ccc(/C=C2/C(=O)NC(=S)N(C3CC3)C2=O)cc1CN1C(=O)c2ccccc2C1=O`, the inhibition was -5.91%. Turning to `Cc1cccc(NC(=O)COc2ccc(/C=N\n3cnnc3)cc2)c1`, the inhibition was -2.09%. Turning to `CS(=O)(=O)N1CCN(C(=O)Cc2ccc(Br)cc2)CC1`, the inhibition was -21.4%. The same measure for `O=C(O)/C=C/c1cn(-c2ccccc2)nc1-c1ccccc1`: -7.13%.
